Assay results from the supplement of paper PMC6555819.

Tested on: PXR:RXRa (NR concentration 270 nM, RXRa partner concentration 90 nM)
Assay: PBM binding z-score (relative to random genomic background probes); higher = stronger binding; sequences stand for … in GC…GCGATTGACAGCGTAGAATGAAGG
Summary of the method: (§1)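 Probes were double-stranded and carried 34-nt variable regions with direct-repeat seeds, single-nucleotide variants, half-site ablations and random human genomic background sequences, printed on custom Agilent 4×180K protein-binding microarrays. Arrays were incubated 1 h with ligand-free nuclear receptor dimers in PBS pH 7.4, 2% milk, 0.02% Triton X-100, 1 mM DTT, 0.2 mg/mL BSA and 0.4 mg/ml salmon testes DNA. Antibodies against each partner (one per run) detected binding, and scanned fluorescence was regression-normalized. Binding z-scores use the random background probes as reference.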

Sequence	PBM binding z-score
TAGCCTAGGTCATTCAGGGGCCAGTTTAGAAAGC	2.37
CTCGAAAGGTCGTGCTCACGTGAGTATACCAAAC	2.86
GCTCGGAGGACAAGGTCAGAGCATTGTCCGTAGA	1.69
TAGCCTAGGTCAGATCGGGCAAGTATACGCTATA	0.344
CAAACTAGGTCAAGGTCATAGTCGGTTTGTGCCA	5.2
TTACCAAGGTGAAGGTCCTTGATCCCTCTGTAGA	0.544
CGAACGAGGGCATGAGTTGACAGCAAATGCCGAT	0.679
ATCGAAAGGTCGAACGTGAGTATACCCACCCGAA	2.61
TCTGCTAGGTCAGCTGGTCAGCTAACGAGCTGCC	0.279
GATACAGGGTCAGCCAGAGGCCAGAGTATGGAAA	3.4
GCTATTAGTTGAAAGGGCAACCCAATGATTCTCG	0.791
GCGACTGGGGCATCAGCAGTTTACCATAACTTAA	0.227
ATATGAAGGTTACATCCGGGTCATTCAGGCTATG	4.21
CGTCAAAGATCAACTAAGGTAACGTAAAGCACGC	1.32
AGATTGAGGTTAAGATCAGGGAAACAGAATACAT	1.3
GATACAGGGTCAAGGCCAGCGTACGCGTATTGAT	3.48
AGTACGAGGGCACGCTGAGTTGATAGCAGAGTAG	1.4
TGAATGAGGTTAAAGATCCGGGAACGTGGCGTCG	1.11

Tested on: PXR homodimer (NR concentration 270 nM)
Assay: as above
Summary of the method: as §1

Sequence	PBM binding z-score
CGTCCAAGGTCGTAGGAGGTCAGTGAAGACAGAT	1.8
TCTGCTAGGTCAACGATGATCAGCTAATCTGCTA	-0.713
TCAAATAGGTAAAGGTGAAAGTCGAACGATATGA	0.187
TCTATTAGTTGATTAGGGCAACTGAAACAGCGGA	0.247
AGAATGAGGTAATACGTAGATCAGGGAAGAAAGT	0.294
ACTATTAGTTGACTTAGGACAACCGATACGACGC	0.511
AGTCAAAGTTCAGGACGAAGTAACGTAAAGCACG	0.921
TCTTGTAGATCAAGGGTTAAGAAAGCCGAAGCCT	-0.23
CGAACTAGGTCGGAACAGGACAGTGAAGGATGAT	-0.583
AGAACGAGGGCAATAAGTTGATAGCACGGGTGGC	3.39
AGAACGATGGCACGCTGAGTTGATAGCAGAGTAG	-0.384
GATACAGGGTCAGCTAGAGGACAGAGTATGGAAA	0.27
TCATATAGGTAAATGCTAGGTGAAAGTGCGATCT	0.401
GCTAGTTGGTCAGTAAAAGGTCAGACACCGGTCG	0.554
AGAATGAGGTTACCAAACATCAGGGAAACGCTTG	-0.13
ACTCGGAAGACAAAGGTCAGAGCTACGCCAGTGA	0.247
ACAGACAGGTTAGTGAAGGTAACTCAGCTGGACG	-0.25
TCTATTAGTTGACTAGGGCAACCGAAACAGCGGA	0.269
ACTAGCAGGCCAAGTTTGGGTCACTTAAACAAAG	-0.404
CCTACTGGGCCACGAAAGCTCATTGATTCAGTGA	-0.798

Sequence	PBM binding z-score
ACTAGCAGGCCAGGTTTGGGTCACTCAAACAAAG	-0.166
TAGCCTACGTCAGATCGGGCCAGTATACGCTATA	-1.22
TAGCCTAGGTCATTCAGGGGCCAGTTTAGAAAGC	-0.0546
CTCGAAAGGTCGTGCTCACGTGAGTATACCAAAC	-0.121
GCTCGGAGGACAAGGTCAGAGCATTGTCCGTAGA	-0.0134
TAGCCTAGGTCAGATCGGGCAAGTATACGCTATA	-0.431
CAAACTAGGTCAAGGTCATAGTCGGTTTGTGCCA	2.73
TTACCAAGGTGAAGGTCCTTGATCCCTCTGTAGA	-0.323
CGAACGAGGGCATGAGTTGACAGCAAATGCCGAT	0.0292
ATCGAAAGGTCGAACGTGAGTATACCCACCCGAA	0.229
TCTGCTAGGTCAGCTGGTCAGCTAACGAGCTGCC	-1.58
GATACAGGGTCAGCCAGAGGCCAGAGTATGGAAA	-0.204
GCTATTAGTTGAAAGGGCAACCCAATGATTCTCG	0.511
GCGACTGGGGCATCAGCAGTTTACCATAACTTAA	0.14
ATATGAAGGTTACATCCGGGTCATTCAGGCTATG	2.67
CGTCAAAGATCAACTAAGGTAACGTAAAGCACGC	0.224
AGATTGAGGTTAAGATCAGGGAAACAGAATACAT	0.986
GATACAGGGTCAAGGCCAGCGTACGCGTATTGAT	0.372
AGTACGAGGGCACGCTGAGTTGATAGCAGAGTAG	0.398
TGAATGAGGTTAAAGATCCGGGAACGTGGCGTCG	-0.152

Tested on: RARa:RXR (NR concentration 270 nM, RXRa partner concentration 90 nM)
Assay: as above
Summary of the method: as §1

Sequence	PBM binding z-score
CGTCCAAGGTCGTAGGAGGTCAGTGAAGACAGAT	4.37
TCTGCTAGGTCAACGATGATCAGCTAATCTGCTA	1.77
TCAAATAGGTAAAGGTGAAAGTCGAACGATATGA	1.93
TCTATTAGTTGATTAGGGCAACTGAAACAGCGGA	0.283
AGAATGAGGTAATACGTAGATCAGGGAAGAAAGT	0.431
ACTATTAGTTGACTTAGGACAACCGATACGACGC	0.675
AGTCAAAGTTCAGGACGAAGTAACGTAAAGCACG	1.93
TCTTGTAGATCAAGGGTTAAGAAAGCCGAAGCCT	1.06
CGAACTAGGTCGGAACAGGACAGTGAAGGATGAT	0.314
AGAACGAGGGCAATAAGTTGATAGCACGGGTGGC	0.217
AGAACGATGGCACGCTGAGTTGATAGCAGAGTAG	-0.792
GATACAGGGTCAGCTAGAGGACAGAGTATGGAAA	4.99
TCATATAGGTAAATGCTAGGTGAAAGTGCGATCT	1.12
GCTAGTTGGTCAGTAAAAGGTCAGACACCGGTCG	4.17
AGAATGAGGTTACCAAACATCAGGGAAACGCTTG	1.59
ACTCGGAAGACAAAGGTCAGAGCTACGCCAGTGA	3.84
ACAGACAGGTTAGTGAAGGTAACTCAGCTGGACG	0.306
TCTATTAGTTGACTAGGGCAACCGAAACAGCGGA	0.566
ACTAGCAGGCCAAGTTTGGGTCACTTAAACAAAG	1.6
CCTACTGGGCCACGAAAGCTCATTGATTCAGTGA	-0.778

Sequence	PBM binding z-score
ACTAGCAGGCCAGGTTTGGGTCACTCAAACAAAG	1.17
TAGCCTACGTCAGATCGGGCCAGTATACGCTATA	-0.618
TAGCCTAGGTCATTCAGGGGCCAGTTTAGAAAGC	3.52
CTCGAAAGGTCGTGCTCACGTGAGTATACCAAAC	3.31
GCTCGGAGGACAAGGTCAGAGCATTGTCCGTAGA	2.26
TAGCCTAGGTCAGATCGGGCAAGTATACGCTATA	1.06
CAAACTAGGTCAAGGTCATAGTCGGTTTGTGCCA	5.56
TTACCAAGGTGAAGGTCCTTGATCCCTCTGTAGA	1.01
CGAACGAGGGCATGAGTTGACAGCAAATGCCGAT	0.954
ATCGAAAGGTCGAACGTGAGTATACCCACCCGAA	2.83
TCTGCTAGGTCAGCTGGTCAGCTAACGAGCTGCC	0.872
GATACAGGGTCAGCCAGAGGCCAGAGTATGGAAA	4.58
GCTATTAGTTGAAAGGGCAACCCAATGATTCTCG	1.27
GCGACTGGGGCATCAGCAGTTTACCATAACTTAA	0.0655
ATATGAAGGTTACATCCGGGTCATTCAGGCTATG	4.2
CGTCAAAGATCAACTAAGGTAACGTAAAGCACGC	1.52
AGATTGAGGTTAAGATCAGGGAAACAGAATACAT	1.87
GATACAGGGTCAAGGCCAGCGTACGCGTATTGAT	4.36
AGTACGAGGGCACGCTGAGTTGATAGCAGAGTAG	0.957
TGAATGAGGTTAAAGATCCGGGAACGTGGCGTCG	1.84
